Experimental data from PubChem BioAssay AID488854 (National Center for Advancing Translational Sciences (NCATS), 2010).
Several values for one entry are separate records, joined by “and”; a condition that tells them apart may be missing. Equal entries are not always repeated. Inconclusive results are not listed. Activity calls are given as the source filed them. The call rests on the fitted dose curve; in most records, active means well fitted activation curve with a large enough effect; inconclusive means small, poorly fitted or top-dose-only effect; inactive means no such curve, though single readings can be large or run the other way.

What follows are molecules tested against Lysosomal acid glucosylceramidase (Homo sapiens) (UniProt P04062) (assay: qHTS Assay for Inhibitors and Activators of N370S glucocerebrosidase as a Potential Chaperone Treatment of Gaucher Disease: Confirmation for Probe SAR). Settings: N370S GC spleen homogenate, 4MU-glucoside fluorescence; series mostly up to 57.5 µM.
Chain of Lysosomal acid glucosylceramidase (Homo sapiens) (P04062 whole entry N409S): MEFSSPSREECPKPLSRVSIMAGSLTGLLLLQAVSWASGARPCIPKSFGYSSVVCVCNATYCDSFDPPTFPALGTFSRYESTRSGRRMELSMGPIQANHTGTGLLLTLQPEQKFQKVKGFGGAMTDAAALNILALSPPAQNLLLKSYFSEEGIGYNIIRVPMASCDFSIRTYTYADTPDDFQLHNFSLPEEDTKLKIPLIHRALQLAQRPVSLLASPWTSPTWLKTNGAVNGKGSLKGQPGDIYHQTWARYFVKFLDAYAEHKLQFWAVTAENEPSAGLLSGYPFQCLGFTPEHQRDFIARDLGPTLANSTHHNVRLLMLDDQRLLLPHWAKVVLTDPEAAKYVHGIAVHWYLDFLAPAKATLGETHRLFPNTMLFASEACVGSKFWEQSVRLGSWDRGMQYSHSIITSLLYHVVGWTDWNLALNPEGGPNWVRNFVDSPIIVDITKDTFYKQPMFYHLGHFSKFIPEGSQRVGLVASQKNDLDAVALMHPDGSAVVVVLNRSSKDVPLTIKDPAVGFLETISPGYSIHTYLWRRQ
Text: NIH Chemical Genomics Center [NCGC] NIH Molecular Libraries Probe Production Centers Network [MLPCN] MLPCN Grant: MH086442-01 Assay Submitter (PI): Wei Zheng Glucocerebrosidase (GC) catalyzes the hydrolysis of beta-glucocerebroside to glucose and ceramide in lysosomes. Mutations in the glucocerebrosidase gene result in Gaucher disease, an autosomal recessive lysosomal storage disorder. Many of the mutations encountered in patients with Gaucher disease are missense alterations that may cause misfolding, decreased stability and/or mistrafficking of this lysosomal protein. […] These inhibitors include iminosugar analogs and three non-iminosugar inhibitors identified from a previous HTS of 62,000 compounds with the wild type recombinant enzyme. However, the enhancement of enzyme activity by the chaperone action of an enzyme inhibitor must be balanced against the direct inhibition of the enzyme. An enzyme activator could also function as a chaperone by binding to the enzyme and helping to correct its misfolding and mistrafficking. While activators for GC have not yet been identified, they may have better therapeutic potential than inhibitors. Therefore the discovery and development of chemical activators may provide a new strategy for the chaperone therapy. We have optimized a new assay using N370S mutant GC derived from the spleen of a Gaucher patient. […] In addition, the MLPCN compound library has expanded, which increases the chance of finding new and better probes.
NCGC Assay Protocol Summary: This is a fluorogenic enzyme assay with 4-methylumbelliferyl-beta-D-glucopyranoside as the substrate and N370S glucocerebrosidase from human spleen homogenate as the enzyme preparation. Upon the hydrolysis of this fluorogenic substrate, the resulting product, […] which can be detected by a standard fluorescence plate reader. Data were normalized to the controls for basal activity (without enzyme) and 100% activity (with enzyme). The AC50 values were determined from concentration-response data modeled with the standard Hill equation. Assay buffer: 50 mM citric acid (titrated with potassium phosphate to pH 5.0), 100 mM potassium chloride, 10 mM sodium chloride, 1 mM magnesium chloride, 0.01% Tween-20. 1536-well assay protocol: (1) Add 2 ul/well of spleen homogenate (27 ug final) (2) Add 23 nL compounds in DMSO solution. The final titration was 0.5 nM to 58 uM. (3) Add 2 ul of substrate (1 mM final) (4) Incubate at 37C for 40 min. (5) Add 2 ul stop solution (1M NaOH and 1M Glycine mixture, pH 10) (6) Detect the assay plate in a ViewLux plate reader (PerkinElmer) with Ex=365 nm and Em=440nm. Keywords: Glucocerebrosidase, beta-glucosidase, Gaucher Disease, pharmacological chaperone, chaperone therapy, high throughput screening, glucocerebrosidase inhibitor, MLSMR, MLSCN, NIH Roadmap, qHTS and NCGC
With `Cc1cccc(NC(=O)c2cnn3c(C)cc(C)nc23)c1` the Potency was 3.66 µM (active).
`COc1ccc(NC(=O)c2cnn3c(C)cc(C)nc23)cc1F` was tested, and the Potency was 0.819 µM (active).
With `Cc1cc(-c2ccccc2)nc2c(C(=O)Nc3ccc4c(c3)CCC4)cnn12` the Potency was 8.19 µM (active).
In the case of `Cc1cc(C)n2ncc(C(=O)Nc3cccc(C#N)c3)c2n1`, the Potency is reported as “inactive”.
In the case of `CCc1ccc(NC(=O)c2cnn3c(C)cc(-c4ccccc4)nc23)cc1`, the Potency is reported as 13 µM (active).
In the case of `Cc1cc(C)n2ncc(C(=O)Nc3ccc(C(F)(F)F)cc3)c2n1`, the Potency is reported as 2.06 µM (active).
For `Cc1cc(C)n2ncc(C(=O)Nc3cc(Cl)cc(Cl)c3)c2n1`, the Potency was 25.9 µM (active).
`COc1ccc(NC(=O)c2cnn3c(C)cc(C)nc23)cc1Cl` was tested, and the Potency was 2.06 µM (active).
In the case of `Cc1cc(-c2ccccc2)nc2c(C(=O)Nc3ccc(Cl)c(Cl)c3)cnn12`, the Potency is reported as 6.51 µM (active).
With `COc1ccc(NC(=O)c2cnn3c(-c4ccccc4)cc(C)nc23)cc1` the Potency was “inactive”.
`CNC(=O)c1cnn2c(C)cc(C)nc12` was tested, and the Potency was “inactive”.
For `Cc1cc(C)n2ncc(C(=O)NC(C)C)c2n1`, the Potency was “inactive”.
In the case of `O=C(NC1CCCCC1)c1cnn2c1NC(=C1CC1)C=C2C(F)F`, the Potency is reported as 12.6 µM (active).
With `CC(=O)Nc1ccccc1NC(=O)c1cnn2c(C)cc(C)nc12` the Potency was “inactive”.
`Cc1ccc(NC(=O)c2cnn3c(C)cc(C)nc23)cc1` was tested, and the Potency was 3.26 µM (active).
With `COc1ccc(NC(=O)c2cnn3c(C)cc(C)nc23)cc1` the Potency was 6.51 µM (active).
With `Cc1ccc(NC(=O)c2cnn3c(C)cc(C)nc23)c(C)c1` the Potency was 10.3 µM (active).
With `Cc1cc(C)n2ncc(C(=O)NCC(C)C)c2n1` the Potency was 25.9 µM (active).
With `Cc1cc(C)n2ncc(C(=O)Nc3ccc4c(c3)OCO4)c2n1` the Potency was 6.51 µM (active).
`Cc1cc(C)n2ncc(C(=O)NCc3ccco3)c2n1` was tested, and the Potency was 41.1 µM (active).
`Cc1cc(C)n2ncc(C(=O)Nc3ccccc3)c2n1` was tested, and the Potency was 5.17 µM (active).
For `O=C(Nc1ccccc1Sc1ccccc1)c1cnn2c1NC(=C1CC1)C=C2C(F)F`, the Potency was 4.61 µM (active).
For `O=C(Nc1ccccc1Sc1ccccc1)c1cnn2c1NC(=C1CC1)C=C2C(F)(F)F`, the Potency was 14.1 µM (active).
For `O=C(Nc1ccc2c(c1)CCC2)c1cnn2c1NC(=C1CC1)C=C2C(F)F`, the Potency was 3.98 µM (active).
With `Cc1cc(C)n2ncc(C(=O)Nc3ccc(Br)cc3)c2n1` the Potency was 2.31 µM (active).
For `CC(=O)Nc1ccc(NC(=O)c2cnn3c(C)cc(C)nc23)cc1`, the Potency was “inactive”.
For `CCCCN(CCCNC(=S)NCCCc1cnc[nH]1)c1ccc(Br)cn1`, the Potency was “inactive”.
`Cc1cc(C)n2ncc(C(=O)Nc3ccccc3Sc3ccccc3)c2n1` was tested, and the Potency was 18.3 µM (active).
`Cc1cc(-c2ccccc2)n2ncc(C(=O)Nc3ccc(Cl)c(Cl)c3)c2n1` was tested, and the Potency was “inactive”.
`Cc1cc(C)n2ncc(C(=O)N3CCCC3)c2n1` was tested, and the Potency was “inactive”.
With `Cc1cc(-c2ccccc2)n2ncc(C(=O)Nc3ccccc3Sc3ccccc3)c2n1` the Potency was “inactive”.
For `OC[C@H]1CNC[C@@H](O)[C@@H]1O`, the Potency was “inactive”.
In the case of `Cc1cc(C)n2ncc(C(=O)Nc3ccc4c(c3)CCC4)c2n1`, the Potency is reported as 3.26 µM (active).
`C#Cc1ccc(NC(=O)c2cnn3c(C)cc(C)nc23)cc1` was tested, and the Potency was 0.366 µM (active).
For `Cc1cc(C)n2ncc(C(=O)Nc3ccc(Cl)c(Cl)c3)c2n1`, the Potency was 3.66 µM (active).
For `Cc1cc(C)n2ncc(C(=O)NC3CCC(C(C)(C)C)CC3)c2n1` (stereo not given), the Potency was 8.19 µM (active) and 1.63 µM (active).
For `Cc1cc(C)n2ncc(C(=O)Nc3cccc(C(F)(F)F)c3)c2n1`, the Potency was 6.51 µM (active).
For `Cc1cc(C)n2ncc(C(=O)NCc3ccccc3)c2n1`, the Potency was 32.6 µM (active).
For `Cc1cc(C)n2ncc(C(=O)Nc3ccccc3C)c2n1`, the Potency was 16.3 µM (active).
For `Cc1cc(C)n2ncc(C(=O)Nc3ccc(S(C)(=O)=O)cc3)c2n1`, the Potency was “inactive”.
